Experimental data published in the supplement of paper PMC10646978.
± gives the standard deviation.

Columns and labels:
Settings in all cases: modulator concentration 10 µM
[1] = test system: RAW-Dual (murine macrophage reporter line); test: NF-kB reporter (SEAP) activity fold change vs agonist alone; higher = enhanced NF-kB activity
Method in brief: (§1)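 In 384-well plates holding 50 000 RAW-Dual murine macrophage reporter cells per well, compound at 10 μM final was pre-incubated for 1 hour at 37 °C, after which a PRR agonist was added overnight. Supernatant SEAP read with QUANTI-Blue at 620 nm absorbance reported NF-κB, and Lucia luciferase read with QUANTI-Luc luminescence reported IRF. Fold change values come from dividing each reporter signal by the mean of agonist-only control wells on the same plate, averaged over replicate plates with propagated errors.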

[2] = test system: RAW-Dual (murine macrophage reporter line); test: IRF reporter (Lucia luciferase) activity fold change vs agonist alone; higher = enhanced IRF activity
Method in brief: as §1

[3] = test system: RAW-Dual (murine macrophage reporter line); test: viability score (confluency relative to resting cells, overnight) (fraction); higher = more viable, active = viable (0.7 or more)
Method in brief: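 RAW-Dual macrophages in 384-well plates were exposed overnight to compound at 10 μM final. Confluency was imaged with IncuCyte, and two confluency masks were generated with IncuCyte software over all imaged wells. The viability score is confluency expressed relative to resting cells. Compounds were called viable if both masks exceeded 70% of resting cells.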

[4] = agonist: CpG ODN 1826 0.5 ug/mL

| Structure (SMILES) | NF-kB reporter [1, 4] | NF-kB reporter ([1]; agonist: LPS 0.1 ug/mL) | NF-kB reporter ([1]; agonist: MPLA […]) | IRF reporter ([2]; agonist: 3'3'-cGAMP 10 ug/mL) | IRF reporter ([2]; agonist: LPS 0.1 ug/mL) | IRF reporter ([2]; agonist: MPLA […]) | viability score [3] |
| --- | --- | --- | --- | --- | --- | --- | --- |
| Cc1sc(NC(=O)c2cc(Cl)ccc2[N+](=O)[O-])nc1-c1ccccc1 | 1 ± 0.064 | 1.08 ± 0.089 | 0.951 ± 0.034 | 0.983 ± 0.046 | 1.08 ± 0.055 | 1.08 ± 0.12 | 1 (active) |
| COC(=O)C1=CN(CC2CCCO2)C=C(C(=O)OC)C1c1cccc(F)c1 (stereo not drawn) | 0.948 ± 0.21 | 0.907 ± 0.084 | 1.05 ± 0.098 | 0.868 ± 0.026 | 1.21 ± 0.19 | 1.18 ± 0.16 | 0.954 (active) |
| O=C(COc1ccc2ccccc2c1)NCC#CCN1CCCCC1 | 0.854 ± 0.036 | 0.981 ± 0.078 | 1.07 ± 0.064 | 1 ± 0.048 | 1.27 ± 0.29 | 1.48 ± 0.49 | 0.956 (active) |
| COC(=O)Nc1nc2cc(C(=O)c3cccs3)ccc2[nH]1 [Prestw-100] | 2.4 ± 0.14 | 1.31 ± 0.094 | 1.98 ± 0.13 | 0.101 ± 0.0035 | 1.86 ± 0.18 | 2.05 ± 0.19 | 0.715 (active) |
| O=C(C(c1ccccc1)c1ccccc1)N1CCC(n2nccn2)CC1 | 1 ± 0.054 | 1.09 ± 0.13 | 0.904 ± 0.063 | 0.989 ± 0.053 | 1.25 ± 0.078 | 1.16 ± 0.12 | 0.999 (active) |
| O=C(CCC(=O)NN=Cc1ccc(O)cc1O)NN=Cc1ccc(O)cc1O | 0.934 ± 0.084 | 1.05 ± 0.067 | 0.978 ± 0.11 | 0.944 ± 0.042 | 1.52 ± 0.18 | 1.26 ± 0.13 | 0.994 (active) |
| Nc1nc(NC2CC2)c2ncn([C@H]3C=C[C@@H](CO)C3)c2n1.Nc1nc(NC2CC2)c2ncn([C@H]3C=C[C@@H](CO)C3)c2n1.O=S(=O)(O)O | 1.1 ± 0.26 | 1.02 ± 0.057 | 1.04 ± 0.093 | 0.864 ± 0.065 | 1.2 ± 0.15 | 1.07 ± 0.12 | 0.791 (active) |
| CC1C(C#N)=C(N)OC2=C1C(=O)CC(C)(C)C2 (stereo not drawn) | 1.01 ± 0.083 | 0.965 ± 0.12 | 0.96 ± 0.09 | 0.917 ± 0.072 | 1.28 ± 0.23 | 1.47 ± 0.35 | 1.02 (active) |
| CCN(CC)c1ccc(C=NNC(=O)c2ccccc2C)c(O)c1 | 2.52 ± 0.2 | 1.41 ± 0.092 | 3.2 ± 0.13 | 0.442 ± 0.032 | 0.974 ± 0.11 | 0.721 ± 0.15 | 0.444 (inactive) |
| CCOc1ccccc1OCCCCOc1cccc(Cl)c1 | 0.947 ± 0.15 | 1.04 ± 0.093 | 0.951 ± 0.084 | 0.956 ± 0.025 | 1.21 ± 0.15 | 1.23 ± 0.2 | 1 (active) |
| CC(=Cc1ccccc1)CN1CC(C)OC(C)C1 (stereo not drawn) | 0.788 ± 0.063 | 0.788 ± 0.05 | 1.04 ± 0.12 | 0.933 ± 0.044 | 1.28 ± 0.074 | 1.47 ± 0.17 | 0.956 (active) |
| COc1cc(C(=O)Nc2ccc(-c3ccc(N4CCC(C)CC4)nn3)cc2)cc(OC)c1OC | 0.862 ± 0.1 | 0.879 ± 0.073 | 0.754 ± 0.12 | 1.02 ± 0.087 | 1.26 ± 0.11 | 1.59 ± 0.12 | 0.913 (active) |
| NC(Cc1cc(I)c(Oc2cc(I)c(O)c(I)c2)c(I)c1)C(=O)O (stereo not drawn) | 0.948 ± 0.23 | 0.984 ± 0.098 | 0.94 ± 0.073 | 0.901 ± 0.036 | 1.18 ± 0.2 | 1.12 ± 0.14 | 1 (active) |
| CC[C@@H]([C@H](C)O)n1ncn(-c2ccc(N3CCN(c4ccc(OC[C@@H]5CO[C@@](Cn6cncn6)(c6ccc(F)cc6F)C5)cc4)CC3)cc2)c1=O | 0.947 ± 0.14 | 0.893 ± 0.068 | 1.07 ± 0.1 | 1.1 ± 0.055 | 1.18 ± 0.091 | 1.36 ± 0.12 | 1.02 (active) |
